An excerpt weighted towards active compounds, which were near 5.3% of everything screened.
Mot1-301 SUMO: inhibitors of SUMOylation pathway: yeast Mot1-301 growth rescue | actives 1% (n = 320,000) | S. cerevisiae Mot1-301 growth rescue, ATP luminescence, 38.5C; percent above DMSO median, 100 means doubled | AID 2716 | growth rescue, % at 18.8 µM;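 active means every valid replicate shows activation above 250% relative to neutral control wells; inactive means the rest, any valid replicate at or below 250%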;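 further: OY570 slx delta 5 strain wells were the positive control but not used for scaling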
HIF act: HIF pathway transcriptional activation. actives 0.32% (n = 300,000). U2OS HRE-luciferase reporter, luminescence; normalized: DMSO 0%, desferrioxamine 100%. AID 1910. activation, % at 7.5 µM (by protocol);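 active means mean activation of at least 10% of the iron chelator positive control signal, with at least half of replicates also reaching 10%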
PfM18AAP inh: PfM18AAP enzyme inhibition | recombinant PfM18AAP, H-Glu-NHMec fluorogenic cleavage | inhibition, % at 7.35 µM | actives 1.2% (n = 290,000) | AID 1822;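 active means inhibition above the campaign mean inhibition over all tested compounds plus 3 SD, cut at about 28% in these data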;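 further: 0% = plate median of test compound wells and 100% = 2 mM ZnCl2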
ALR inh: inhibitors of human sulfhydryl oxidase ALR; P55789; purified ALR, DTT oxidation, H2O2 HRP-luminol luminescence; inhibition, % (no concentration beside the values); actives 3.8% (n = 290,000);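 active means mean replicate inhibition above about 79%, with every replicate also reaching it, limit read from the data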
Target sequence (P55789 whole entry, looked up): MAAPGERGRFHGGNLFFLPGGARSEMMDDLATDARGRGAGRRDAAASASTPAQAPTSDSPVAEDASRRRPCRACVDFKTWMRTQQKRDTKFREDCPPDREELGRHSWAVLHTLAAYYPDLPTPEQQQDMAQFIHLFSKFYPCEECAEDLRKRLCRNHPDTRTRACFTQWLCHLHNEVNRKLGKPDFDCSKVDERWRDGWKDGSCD
* = called active by the depositor; nt = no result given.

SMILES	Mot1-301 SUMO	HIF act	PfM18AAP inh	ALR inh
S=c1[nH]nc(-c2ccncc2)n1CC1CCCO1 (centres undefined)	-1.0	0.0	18.9	93.2*
CCCn1c(NCc2cc(C)ccc2O)nc2ccccc21	-5.9	0.9	30.4*	nt
CN1CCN(c2ccc(NC(=O)c3ccc(Cl)cc3)cn2)CC1	-11.2	1.9	1.6	94.0*
Fc1ccc(CN2C3=NCCN3c3ccccc32)cc1	-9.8	-0.4	3.7	95.0*
COc1ccc(NC(=O)Cn2c(NCC(C)O)nc3ccccc32)cc1Cl (centres undefined)	46.2	0.0	0.1	-14.8
CC(C)[C@H](NC(=O)C1CCN(S(=O)(=O)c2ccc(F)cc2)CC1)C(=O)NCc1ccco1	10.0	-0.3	-10.3	2.0
CCOc1ccccc1C(=O)N1CCN=C1SCc1cccnc1	891.4	-0.1	8.3	99.4*
Cc1nonc1C1CCCN1Cc1cn[nH]c1-c1ccc2c(c1)OCO2 (centres undefined)	13.8	-0.6	-2.4	-10.3
O=S(=O)(Nc1ccc(N2CCOCC2)cc1)c1ccccc1	-6.1	0.9	19.3	98.9*
CCn1ccnc1C(O)c1ccccc1OC (centres undefined)	438.4	27.1*	0.2	-3.1
O=C(c1ccccc1)c1ccc(C(=O)N2CCN(c3ccc(O)cc3)CC2)cc1	5.8	nt	nt	99.4*
N/C(=N\NS(=O)(=O)c1cc(C(F)(F)F)cc(C(F)(F)F)c1)c1ccccn1	-1.7	2.9	-6.6	85.2*
COC(=O)c1ccc(NC(=O)C2CCN(C(=O)Nc3ccccc3)CC2)cc1	-4.0	nt	nt	-0.6
Cc1csc(=Nc2ccccc2)n1CCCN1CCCC1=O	2.2	0.7	4.5	98.5*
Cc1cc2c(n1-c1ccc(C(=O)O)cc1)CCCCC2	225.3	-4.1	22.8	45.8
CCCCN1CC(O)=C(c2nc3ccccc3[nH]2)C1=N	75.4	3.9	-10.5	4.2
CN(C)c1ccc(CNC23CC4CC(CC(C4)C2)C3)cc1	nt	nt	-0.2	nt
CC(=O)OCC1=C(C(=O)O)N2C(=O)C(NC(=O)c3ccc(COc4c(C)cccc4Cl)o3)C2SC1 (centres undefined)	nt	-3.6	15.8	97.6*
Cc1cc(N)ccc1N1CCCC1	-27.0	-0.3	19.1	98.4*
CC(=O)CSc1nc2ccc(Nc3nc(N4CCOCC4)nc(N4CCOCC4)n3)cc2s1	1.8	-0.2	3.1	99.0*
Cc1ccc(OCc2ccc(C(=O)Nc3ccc(S(N)(=O)=O)cc3)o2)cc1	-12.0	0.5	-3.0	-20.5
Oc1ccc(N=Nc2ccc3ccccc3c2)cc1	262.8	-19.1	-6.1	22.5
O=C(c1ccc2c(c1)C(=O)N(Cc1ccco1)C2O)N1CCOCC1 (centres undefined)	-10.1	nt	10.8	87.1*
CCCCC(=O)NC(c1ccc([N+](=O)[O-])cc1)c1c(O)ccc2ccccc12 (centres undefined)	61.0	-0.1	-5.4	-18.1
CCN1C(=O)[C@H]2[C@@H](c3ccc(-c4ccc(Cl)c(Cl)c4)cc3)N[C@@](Cc3ccccc3)(C(=O)OC)[C@H]2C1=O	15.0	-0.3	nt	1.8
SMILES	Mot1-301 SUMO	HIF act	PfM18AAP inh	ALR inh
CC(C)(C)NC(=O)COC(=O)c1ccc(NC(=O)CC#N)cc1	41.2	0.4	4.9	99.2*
FC(F)(F)c1cccc(-c2cc(C3CCNCC3)[nH]n2)c1	-5.2	-0.9	-2.0	nt
CCc1ccc(OCC(=O)OC(C)C(=O)Nc2ccc(Cl)cn2)cc1 (centres undefined)	11.3	nt	nt	-10.5
Cc1nn(-c2ccc(F)cc2)c(Cl)c1/C=C/C(=O)N1CCNC(=O)C1	7.2	0.6	-2.4	-4.3
O=C(COc1ccccc1Cl)NNC(=O)c1ccc2nc[nH]c2c1	-2.8	-0.8	nt	nt
CS/C(N)=N/N=C/c1cc(Br)cc(Br)c1O	158.4	0.6	24.1	-0.1
CCOc1ccc(CSC(CC(=O)O)C(=O)O)cc1 (centres undefined)	-18.9	-0.3	-6.6	98.1*
CCN(CC)c1ccc(N2C(=NC(=O)C3CCCO3)SC3CS(=O)(=O)CC32)cc1 (centres undefined)	-8.5	-0.3	8.1	98.7*
COc1ccc(OC)c(S(=O)(=O)Nc2c(C)cccc2C)c1	-5.2	0.2	-1.3	-7.4
C=CCc1c(C)nc(C)nc1N/N=C/c1ccc([N+](=O)[O-])cc1	195.6	0.0	7.3	26.1
O=C(Cc1ccc(Cl)cc1Cl)Nc1cccc(S(=O)(=O)Nc2ccccc2F)c1	59.9	-0.1	29.2*	-6.8
NC(=O)c1ccc(NC(=O)CSc2nnc(-c3cccnc3)n2Cc2ccco2)cc1	-18.2	-0.1	-18.4	97.0*
COc1ccc(Cn2c(CO)cnc2SCC(=O)Nc2cccc(NC(C)=O)c2)cc1	50.8	-0.3	-11.6	99.2*
COc1ccc(C(=O)Nc2ccccc2C(=O)N/N=C/c2ccccn2)cc1OC	-2.6	18.6*	2.4	-10.6
CC(=O)N1CCN=C1SCc1c(F)cccc1Cl	387.2	nt	-5.7	97.8*
O=C(c1cc2ccccc2o1)N1CCN=C1SCc1cccc(F)c1	341.8	nt	6.3	-41.7
Cc1ccc(C(=O)CN2C(=O)C(=O)N(Cc3ccccc3)C2=O)cc1	-11.0	0.0	3.3	3.7
COc1ccc2nc(C(C)O)[nH]c2c1 (centres undefined)	90.0	-0.2	3.0	-47.0
CC(=O)Nc1c(O)nc(SCC(=O)Nc2cccc(C)c2)[nH]c1=O	-8.1	0.0	9.5	98.1*
CN(C)S(=O)(=O)c1cccc(NC(=S)N/N=C/C(c2ccccc2)c2ccccc2)c1	-10.7	0.1	31.9*	12.9
Cc1ccc(NCN2C(=O)C3C4CCC(C4)C3C2=O)cc1 (centres undefined)	-16.2	0.3	-5.1	14.0
CCN(c1ccccc1)S(=O)(=O)c1ccc2c(c1)OCCO2	12.4	nt	nt	-5.2
O=C(NCc1csc(-c2cccs2)n1)C1CCCCC1	12.0	3.2	-9.1	-23.8
CN(C)c1cccc(C(=O)NNC(=S)NC2CCCC2)c1	-6.4	2.2	3.3	99.3*
O=c1oc2ccccc2c(NC2CCCCC2)c1NS(=O)(=O)c1ccc(F)cc1	-0.3	0.2	1.7	10.3
SMILES	Mot1-301 SUMO	HIF act	PfM18AAP inh	ALR inh
CCN(CC)c1ccc(C(=O)Nc2cccc(F)c2)cc1	101.2	2.1	-8.6	10.1
COc1ccc(NC2CCCN(C(=O)CCN3CCCC3=O)C2)cc1 (centres undefined)	11.9	-0.2	-2.1	98.4*
COc1ccc(OC)c(C2C(C(C)=O)=C(C)Nc3ncnn32)c1 (centres undefined)	-5.8	0.6	-2.5	-11.7
COCCNC(=S)Nc1ccc2nc(N3CCOCC3)cc(C)c2c1	-21.7	1.1	-0.4	84.9*
O=C(CSc1nccc(=O)[nH]1)Nc1ccc(Oc2ccccc2)cc1	7.5	-0.3	-2.1	-6.8
COCCCN1CC(=O)N2C(c3ccc(OC)c(OC)c3)c3[nH]c4ccccc4c3C[C@H]2C1=O (some centres undefined)	305.2*	0.8	-5.5	35.5
O=C(O)CCn1cc(/C=C/C(=O)c2ccc(Cl)cc2)c(-c2ccc(Br)cc2)n1	-4.0	nt	7.4	97.5*
CCOc1ccccc1N1CCN(C(=O)CSc2ccc3c(c2)OCCO3)CC1	14.5	nt	nt	nt
COc1ccc(NC(=O)CSc2nnc3n2CCCCC3)cc1S(=O)(=O)N1CCOCC1	10.7	nt	nt	-14.8
CCN(CCCNC(=O)CN(C)S(=O)(=O)c1ccc2c(c1)CCC(=O)N2)c1cccc(C)c1	-2.0	-0.5	7.5	96.1*
CC(C(=O)Nc1ccccc1-c1ccccc1)N(C)Cc1nc2ccccc2c(=O)[nH]1 (centres undefined)	9.3	57.0*	-1.8	-4.4
CN(Cc1cccs1)C(=O)COc1cccc2c1OC(C)(C)C2	-5.7	nt	nt	4.1
O=C1c2ccccc2C(Nc2ccc3c(c2)OCCO3)N1Cc1ccc2c(c1)OCO2 (centres undefined)	-7.5	-1.0	2.2	97.9*
CCCc1[nH]nc2c1C(c1ccc(O)c(OC)c1)C(C#N)=C(N)O2 (centres undefined)	-10.8	-0.4	2.5	99.0*

Compound activity: PubChem, several laboratories
